D1 agonist: agonists of human D1 dopamine receptor; P21728; HEK293 T-REx D1 cells, calcium flux, agonist mode; activation, % at 2 µM; 1% of 360,000 active; AID 504660; further: 0% is about no effect
Target sequence (P21728 whole entry, looked up): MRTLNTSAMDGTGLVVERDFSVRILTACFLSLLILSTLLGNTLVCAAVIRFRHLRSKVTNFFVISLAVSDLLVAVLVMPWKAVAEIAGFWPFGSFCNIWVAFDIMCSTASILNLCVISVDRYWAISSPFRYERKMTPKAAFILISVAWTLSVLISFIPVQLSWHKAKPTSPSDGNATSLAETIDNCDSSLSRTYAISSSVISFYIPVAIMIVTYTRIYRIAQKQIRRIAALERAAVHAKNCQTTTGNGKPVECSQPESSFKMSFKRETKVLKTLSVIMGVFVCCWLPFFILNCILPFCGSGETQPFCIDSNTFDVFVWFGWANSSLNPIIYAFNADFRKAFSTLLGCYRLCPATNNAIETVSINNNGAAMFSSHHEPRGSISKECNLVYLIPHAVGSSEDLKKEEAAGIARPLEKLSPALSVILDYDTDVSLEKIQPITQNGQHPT
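Agonism was scored from calcium flux recorded over 180 s (1 read/s) after pintool compound addition, following a 10-cycle baseline. Cells were inducible force-coupled HEK293 TREx D1, plated overnight at 30 C and loaded with no-wash calcium dye.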
D1 antag: antagonists of human D1 dopamine receptor | P21728 | HEK293 TREx D1 cells, calcium flux, dopamine EC80; hits give low values | activity change, negative = inhibition, % at 10 µM | 3.2% of 360,000 active | AID 504652; in the data active means activity change below about -30%; further: on the % scale 0 is the no-effect control and ±100 the full control effect
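Inducible Hek293 Trex D1 cells (tetracycline, overnight, 30 C). Calcium dye 30–90 min RT. Antagonist mode: EC80 dopamine added after 180 s compound read.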
TRHR PAM: allosteric enhancers of human TRH receptor. 0.66% of 360,000 active. TRHR cells, fluo-8 calcium fluorescence, EC20 TRH enhancement. enhancement, % at 2 µM. P34981. AID 493056; in the data active means enhancement above about 30%; further: 0% is about no effect
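TRHR-expressing cells loaded with fluo-8 calcium dye were read kinetically (ex 480/em 530) during compound addition, then stimulated with an EC20 of TRH (10 nM final). Enhancement of the Gq-mediated intracellular calcium response was scored.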
TRHR agonist: activates the human TRH receptor; AID 493084; TRHR cells, calcium flux fluo-8, FDSS agonist mode; 0.18% of 360,000 active; P34981; activation, % at 2 µM; further: 0% is about no effect
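TRHR-expressing cells loaded with fluo-8 calcium dye; 23 nL library compound pin-transferred, kinetic FDSS fluorescence (Ex 480/Em 530) recorded about 180 s for agonist-induced calcium release, before a 10 nM TRH EC20 addition for potentiator mode.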
D1 PAM: enhances dopamine response at the human D1 receptor; P21728; HEK293 TREx D1 cells, calcium flux, dopamine EC20 potentiation; 0.036% of 360,000 active; potentiation, % at 10 µM; in the data active means potentiation above about 30%; further: 0% is about no effect
Numbers without * were called inactive; nt = no result shown; ! = repeats disagree. Most compounds without a hit are left out; they make up all but 4.6% or so of the library. Unless noted, no stated cut-off is given here; in the data, active means activation above about 30%; inactive means the rest.

SMILES	D1 agonist	D1 antag	TRHR PAM	TRHR agonist	D1 PAM
CSc1ncccc1C(=O)NCC(c1cccs1)N1CCOCC1 (configuration not stated)	3	-80*	2	0	-3
Cc1ccc(CNC(=O)C(C(C)C)N2Cc3ccccc3C2=O)cc1 (configuration not stated)	6	-10	-3	0	1
Cc1[nH]nc2c1C1(CCOC1C)C(C#N)=C(N)O2 (configuration not stated)	3	-35*	-1	1	-4
CCOC(=O)c1noc2nc(C)n(Cc3ccc([N+](=O)[O-])cc3)c(=O)c12	5	-8	6	0	-1
CCC1=NN2C(=N)/C(=C\c3ccc(SCc4ccco4)o3)C(=O)N=C2S1	38*	7	0	14	-9
CCc1ccc(CNCc2c(C(=O)O)n(Cc3cccc(F)c3)c3cc(OC)ccc23)cc1	1	9	2	0	1
Cc1cc(C(=O)COC(=O)c2ccc(O)cc2)c(C)n1CCc1ccc(F)cc1	12	-1	33*	1	-7
O=C(COC(=O)CSc1ccc([N+](=O)[O-])cc1)NCc1ccco1	6	-6	2	0	-5
COCCCNS(=O)(=O)c1ccc(N2CCCCS2(=O)=O)cc1	4	-1	-5	0	0
N#Cc1nc(Nc2cc(F)cc(F)c2)nc(Nc2cc(F)cc(F)c2)n1	2	-20	7	-2	-2
COc1ccc2[nH]c(=O)c(CN(C(=O)c3cccnc3)c3ccccc3)cc2c1	0	1	12	0	36*
Cc1ccc(C(=O)COC(=O)CCN2C(=O)C3C4CCC(C4)C3C2=O)cc1[N+](=O)[O-] (configuration not stated)	21	-42*	0	0	-5
FC(F)(F)c1ccccc1/C=N/n1c(COc2ccccc2)n[nH]c1=S	38*	-36*	3	0	-6
CCOc1ccc(/C=C/c2nc(C#N)c(N3CCN(c4ccccc4)CC3)o2)cc1	-1	-7	0	1	-2
Cc1nc(-c2ccc(F)cc2)sc1CCNC(=O)c1ccco1	17	-12	0	-1	1
CCCSCCCNC(=O)C1CCCN(c2nn3cc(-c4ccc(OC)cc4)nc3s2)C1 (configuration not stated)	0	-8	-4	0	-1
CC(C)(C)c1ccc(-c2nnc(NC(=O)c3ccccc3)s2)cc1	2	4	0	1	-3
CC(C)NC(=O)C1CCCN(S(=O)(=O)c2cccs2)C1 (configuration not stated)	3	-5	5	0	-2
CN(Cc1cc(-c2ccccc2)on1)C(=O)c1cc(COc2c(F)cccc2F)on1	12	1	34*	0	-2
O=C(Nc1ccccc1)c1ccc2c(c1)CCN2S(=O)(=O)c1ccccc1	10	-32*	1	1	-2
Cc1ccc(N/C(N)=N/c2nc(C)cc(C)n2)cc1	16	-74*	-16	22	-20
CC[C@H](C)/C=C(C)/C=C/C(=O)Cc1cc(O)c(C)c(O)c1C=O	14	-16	-6	3	-7
COCCCNC(=O)c1c(NC(=O)c2cc(=O)c3ccccc3o2)sc2c1CCCC2	2	-18	-3	-1	1
COc1ccc(CCNC(=O)Cc2c(C)c3ccc(O)c(C)c3oc2=O)cc1OC	-2	-1	1	-1	1
Cc1ccc(S(=O)(=O)NCC(=O)N(CC(=O)NCc2ccco2)Cc2ccccc2)cc1	2	17	-5	0	-4
SMILES	D1 agonist	D1 antag	TRHR PAM	TRHR agonist	D1 PAM
O=S(=O)(NCC1CCCO1)c1ccccc1 (configuration not stated)	1	1	0	0	-2
O=C(CNc1cc(S(=O)(=O)N2CCCC2)ccc1OCC(F)(F)F)Nc1ccc(SC(F)F)cc1	11	-51*	-8	1	-8
Cc1cccc(C(=O)Nc2cccc(C(=O)OCc3cc(=O)n4ccsc4n3)c2)c1	0	-2	-2	0	0
COc1ccccc1C(CNC(=O)CNC(=O)c1ccc(Cl)c(Cl)c1)N1CCCC1 (configuration not stated)	9	-38*	-1	0	nt
CC(C)CCNC(=O)C1CC(c2ccc(C(F)(F)F)cc2)=NO1 (configuration not stated)	32*	-42*	-3	0	-4
CCN(C(=O)Cn1c(C(=O)OC)cc2oc3ccccc3c21)c1cccc(C)c1	6	-12	3	2	2
O=C(C(=O)N1CCN(c2ccccc2F)CC1)c1c[nH]c2ccccc12	4	-83*	9	0	-3
Cc1cccc(NC(=O)CSc2nc(=O)n(Cc3cccnc3)c3c2CCC3)c1C	-5	nt	-4	0	0
Cc1cc(C)cc(N/C(N)=N/c2nc(C)cc(C)n2)c1	25	-28	0	10	-15
COc1ccc(S(=O)(=O)N(CC(=O)Nc2cccnc2)c2ccc(C)cc2)cc1OC	-1	10	1	-1	0
COc1ccc(-n2nc3c(N4CCC(C(=O)NCCc5ccccc5C)CC4)nnc(C)c3c2C)cc1	3	12	7	-1	13
Cc1ccccc1N=Nc1c(N)n[nH]c1N	1	-14	5	1	4
COc1ccc(N=Nc2nc3cc(Br)c(Br)cc3n2C)c(OC)c1	88*	-12	-2	55*	-5
CCc1ccccc1NC(=O)c1nn(-c2ccc(C)cc2)c(=O)c2c1c1ccccc1n2C	2	-33*	25	-1	-3
c1ccc(-c2ccccc2OCCCN2CCCCCC2)cc1	24	-43*	-1	1	-10
CCC(C)NC(=O)Cn1c(=O)n(CC2CCC(C(=O)NC)CC2)c(=O)c2sccc21 (configuration not stated)	0	23	-2	0	-5
CCS(=O)(=O)NCCc1csc2nc(-c3ccc(OC)cc3)nn12	9	nt	-8	0	4
Cc1cc(C(=O)OCC(=O)NCc2cccs2)c2ccccc2n1	8	-31*	0	0	-1
Cc1ccc(CNc2ncnc3onc(-c4ccc(F)cc4)c23)cc1	32*	-24	3	-1	-5
CCCSc1nc(-c2ccc(OC)cc2)cc(-c2ccccc2OC)c1C#N	8	-10	0	1	3
CS(=O)(=O)NCCNc1ncc(C(F)(F)F)cc1Cl	1	-32*	-3	0	0
Cc1ccc(-c2csc3nc(CN(C)Cc4ccccc4)[nH]c(=O)c23)cc1	7	-36*	-10	2	-12
CC(NC(=O)c1ccc2c(c1)N(Cc1ccc(Cl)cc1)C(=O)c1ccccc1S2=O)c1ccccc1 (configuration not stated)	8	-35*	-1	1	-6
COc1cc(NC(=O)COc2c(C)cc(C)cc2[N+](=O)[O-])c(OC)cc1Cl	2	0	-14	-1	-6

Bioassay records as filed in PubChem BioAssay.
